# Bioassay records deposited in PubChem BioAssay by National Center for Advancing Translational Sciences (NCATS).
# Compounds with a hit are over-represented: about 4.7% of the library has one in this group of screens.
# TRHR PAM – TRH receptor (human) allosteric enhancement. P34981. TRHR cells, fluo-8 calcium fluorescence, EC20 TRH enhancement. enhancement, % at 2 µM. 360,000 compounds, 0.66% hits; in the data active = enhancement above about 30%; also: 0% is about no effect
# Target sequence (P34981 whole entry, looked up): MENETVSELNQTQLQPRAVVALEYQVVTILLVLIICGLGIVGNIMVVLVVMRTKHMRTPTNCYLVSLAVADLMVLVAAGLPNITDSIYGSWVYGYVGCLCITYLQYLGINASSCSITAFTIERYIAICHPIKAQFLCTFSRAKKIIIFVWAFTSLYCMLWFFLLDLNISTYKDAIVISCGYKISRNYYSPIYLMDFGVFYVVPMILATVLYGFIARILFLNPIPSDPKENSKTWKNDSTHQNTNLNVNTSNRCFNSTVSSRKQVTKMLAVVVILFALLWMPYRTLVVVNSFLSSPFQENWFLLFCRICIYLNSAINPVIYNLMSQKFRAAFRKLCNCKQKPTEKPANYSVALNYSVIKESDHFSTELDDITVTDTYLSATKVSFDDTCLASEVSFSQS
#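 Enhancer read-out: after compound pinning and an initial kinetic agonist-mode read, an EC20 of TRH (10 nM final) was injected and fluo-8 calcium signal (Ex 480/Em 530) followed at 1 s/cycle for 100 cycles in TRHR-expressing cells.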
# D1 potentiator – human D1 dopamine receptor positive modulation; P21728; HEK293 TREx D1 cells, calcium flux, dopamine EC20 potentiation; potentiation, % at 10 µM; 360,000 compounds, 0.036% hits; in the data active = potentiation above about 30%; also: 0% is about no effect
# D1 antag – blocks dopamine activation of the human D1 receptor. activity change, negative = inhibition, % at 10 µM. 360,000 compounds, 3.2% hits. HEK293 TREx D1 cells, calcium flux, dopamine EC80; stronger effect = lower value; in the data active = activity change below about -30%; also: % is scaled to controls: 0 for no effect and ±100 for the full control effect
#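 Inducible Hek293 Trex D1 cells (tetracycline, overnight, 30 C). Calcium dye 30–90 min RT. Antagonist mode: EC80 dopamine added after 180 s compound read.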
# D1 agonist – human D1 receptor agonism. P21728. HEK293 T-REx D1 cells, calcium flux, agonist mode. activation, % at 2 µM. 360,000 compounds, 1% hits; also: 0% is about no effect
#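 Inducible HEK293 T-REx D1 cells, force-coupled to calcium signalling, were plated at 4000 cells/well with tetracycline and held overnight at 30 C. After no-wash calcium dye loading, compound-evoked calcium rise over 180 s flagged agonists.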
# TRHR agonist – agonists of human TRH receptor; P34981; TRHR cells, calcium flux fluo-8, FDSS agonist mode; activation, % at 2 µM; 360,000 compounds, 0.18% hits; also: 0% is about no effect
#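 TRHR-expressing cells, plated overnight in medium with 10% serum, were loaded with fluo-8 calcium dye at room temperature. After a 10 s baseline, library compound was pin-added and calcium release was recorded kinetically (ex 480/em 530) as agonist response.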
# * hit, by the source's call; nt = no result given; ! = not active in a repeat. Rule as the data show it, unless noted: active = activation above about 30%; inactive = the rest.
SMILES,TRHR PAM,D1 potentiator,D1 antag,D1 agonist,TRHR agonist
CC(C)(C)c1cc(NC(=O)CSc2nnc(N)s2)n(-c2ccccc2)n1,0.2,4.3,-35.3*,3.5,0.2
Cc1cc(NC(=O)C(=O)NCc2cccc(Cl)c2)no1,1.0,2.0,-33.2*,4.5,0.3
COc1ccccc1NC(=O)CCN1C(=O)C2CC=CCC2C1=O (stereo not given),35.0*,1.0,8.4,0.3,0.2
Cc1ccsc1C(=O)OCC(=O)Nc1cccc(S(=O)(=O)NC2=NCCCCC2)c1,-4.2,0.7,-42.3*,5.4,-0.5
CC(=O)c1ccc(C(=O)Nc2ccc3c(c2)C(=O)NC3=O)cc1,-0.6,-8.3,-35.2*,-0.3,0.5
Cc1oc2ncn(C)c(=O)c2c1C(=O)Nc1ccccn1,-2.9,1.4,-6.6,1.1,0.7
CCSc1ccccc1C(=O)Nc1ccc(-c2nc3ccccc3s2)c(O)c1,10.9,-2.5,-1.8,2.9,0.8
CCCN(CC(=O)Nc1ccccc1C)C(=O)C1CCN(S(=O)(=O)c2ccccc2C(F)(F)F)CC1,-8.6,6.3,6.0,4.5,0.0
Cc1ccc(N2CC(C(=O)N(C)CC(=O)Nc3ccc(Cl)c(C(F)(F)F)c3)CC2=O)cc1 (stereo not given),-0.6,-15.8,-5.1,1.9,0.0
COc1ccc(C(=O)N2CCCC(Nc3ccc(C)c(C)c3)C2)c(OC)n1 (stereo not given),-6.3,-1.2,-0.5,4.1,-0.9
Cc1ccc(CSc2cn(CC(=O)N3CCCCCC3)c3ccccc23)cc1,-4.2,-2.5,1.5,2.0,-0.3
O=C(c1cnsn1)N1CCCC(Nc2ccc(F)c(F)c2)C1 (stereo not given),4.6,-4.6,-64.5*,1.4,-0.5
OCCN(CCO)c1nc(N2CCCCC2)c2nc(N(CCO)CCO)nc(N3CCCCC3)c2n1,13.0,7.7,-39.0*,318.5*,106.3*
Cc1c(C)c2ccc(OCC(=O)N(C)C3CCS(=O)(=O)C3)c(C)c2oc1=O (stereo not given),1.2,5.0,-14.9,4.7,0.8
Cc1cc(C)c(NC(=O)Cn2c(=O)n(Cc3ccco3)c(=O)c3ccc(C(=O)NC4CCCC4)cc32)c(C)c1,54.8*,-1.6,0.0,1.2,-1.2
COC(=O)c1cc(Cl)ccc1NC(=O)CSc1ncc(S(=O)(=O)c2ccc(Br)cc2)c(=O)[nH]1,-3.4,1.6,-3.7,2.7,1.0
Cc1nc2ccc(NC(=O)c3cncc(Br)c3)cc2s1,8.5,-11.0,-36.1*,0.4,0.8
COc1ccc(NS(=O)(=O)c2ccc3c(c2)NC(=O)CCS3)c(OC)c1,13.1,-5.3,-21.9,9.8,0.2
COc1ccc(Br)cc1S(=O)(=O)N1CCCC1,-3.0,-9.5,-36.4*,-1.8,-0.4
O=C(COc1ccccc1Cl)NNC(=O)c1cc(S(=O)(=O)N2CCOCC2)ccc1N1CCCC1,-7.0,-14.1,-32.0*,0.9,0.3
Cc1ccc(NC(=O)/C=C\C(=O)NCC(=O)O)cc1C,3.7,-4.3,-37.1*,3.4,0.3
Cc1ccccc1C(=O)Nc1nnc(S(=O)(=O)N(C)Cc2ccc(Cl)cc2)s1,43.0*,-0.3,-31.3*,11.8,0.4
COc1cccc(NC(=O)CSc2nc(=O)[nH]c3c2CCCC3)c1,2.5,0.2,nt,-1.0,0.7
CCN(CC)C(=O)c1sc2c(c1C)c(=O)n(Cc1ccccc1)c(=O)n2Cc1c(C)cc(C)cc1C,-4.6,1.1,-10.7,1.8,0.1
Oc1ccc(C2C[C@H]3CC[C@@H]2C3)cc1O (stereo not given in full),-2.2,10.4,6.8,3.5,-0.3
SMILES,TRHR PAM,D1 potentiator,D1 antag,D1 agonist,TRHR agonist
COc1c2ccc(C(=O)NCCCCc3ccccc3)cc2nn1C,3.7,-7.6,-34.9*,3.0,0.2
CN(C)S(=O)(=O)c1cc(NC(=O)COC(=O)CCSc2ccc(Cl)cc2)ccc1Cl,12.8,-1.4,-43.3*,28.5,2.5
Cc1cc(C)n2c(SCc3ccc(Cl)cc3Cl)nnc2n1,7.9,9.9,8.5,41.6*,-0.4
O=C(COC(=O)c1cc(S(=O)(=O)N2CCOCC2)ccc1Cl)Nc1ccccc1Cl,1.7,-1.6,-1.4,1.6,-0.1
O=C(CCC(=O)N1CCOc2ccccc21)NCCCN1CCN(Cc2ccccc2)CC1,6.4,-15.3,-38.5*,3.5,-0.5
CC(C)c1ccc(N(CC(=O)NCCSCc2ccco2)S(C)(=O)=O)cc1,-2.5,5.3,-60.8*,2.0,-0.2
Cc1ccc(C(=O)COC(=O)c2cccc([N+](=O)[O-])c2)s1,-7.2,-3.1,-7.9,2.1,-0.7
COC(=O)C(=O)Nc1cccc2cccnc12,-0.9,1.0,1.8,0.6,0.1
N=c1n(CC(=O)c2cccs2)c2ccccc2n1Cc1ccccc1,-7.2,-9.9,-21.8,47.1*,1.7
CNc1nc(Oc2ccc(=O)n(C)n2)nc(N2CCOCC2)n1,6.7,-9.7,-30.6*!,1.9,0.5
Cc1ccc(CC(=O)NCc2nc(-c3ccccc3)no2)cc1,-0.9,-3.0,1.3,-0.3,-1.0
O=C(Nc1ccc(C(=O)N2CCCCC2)cc1)c1ccc(Br)cc1,1.4,-4.0,-31.0*,3.8,-1.0
CC(=O)c1ccc(NC(=O)c2cccc(N3C(=O)c4ccccc4C3=O)c2)cc1,6.7,-0.4,-31.5*,2.1,0.6
COc1ccc(S(=O)(=O)c2cnc3cc(OC)c(OC)cc3c2N2CCCC(C)C2)cc1 (stereo not given),10.7,-8.6,-3.2,8.2,-0.3
O=C(N/N=C/c1c(O)ccc2ccccc12)c1cccnc1,7.8,4.6,6.0,42.0*,36.1*
COc1ccc(C(=O)n2cc(C(=O)c3cc(C)ccc3O)cn2)cc1,0.8,-2.6,2.2,2.7,-0.2
CN1CCC(N(C)S(=O)(=O)c2ccc(NC(=O)COc3ccc(Br)cc3Cl)cc2)CC1,-6.2,-15.7,-44.4*,30.6*,3.8
O=[N+]([O-])c1ccc(N/N=C/c2ccc(O)c(O)c2O)c(S(=O)(=O)N2CCOCC2)c1,3.6,10.2,-0.7,6.2,0.5
CN(C)c1ccc(NS(=O)(=O)c2ccc(-c3csnn3)cc2)cc1,2.9,-3.8,0.4,30.3*,-0.4
Cc1ccc(S(=O)(=O)N(C)c2ccc(OCc3cccc(C)c3)cc2)cc1,-7.5,-1.4,11.8,38.1*,3.5
COc1cccc2c1cc1c(=O)n(CC(=O)NCc3ccc(N(C)C)cc3)nc(C)n12,-0.3,-1.9,11.7,0.4,0.3
CCC(NC(=S)NC1CCCCC1)c1ccc(C)cc1 (stereo not given),-1.9,-0.2,-59.0*,13.5,0.2
